AMA1 RON2 block = qHTS for Inhibitors of AMA1-RON; Towards Development of Antimalarial Drug Lead: Primary Screen | Potency, µM (highest dose often 58.2 µM), without a hit: top-dose activity change, negative = inhibition, actives largely listed as inhibitors | 360,000 tested, 0.2% active | Plasmodium falciparum AMA1 (3D7) - RON2 peptide interaction | AlphaScreen AMA1-biotinylated RON2 peptide binding;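 further: 0% = vehicle wells and -100% = peptide control; nearly all actives have a fitted effect of over 45% in size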
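AMA1 (3D7) with his tag at 25 nM final met compounds first, then biotinylated RON2 peptide at 25 nM; detection used donor plus acceptor beads, 10 µg/mL apiece, read by AlphaScreen after 30 min at room temperature.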
Pf growth 96h = Primary qHTS for delayed death inhibitors of the malarial parasite plastid, 96 hour incubation | P. falciparum luciferase reporter growth, 96 h | Potency, µM (top dose mostly 28.7 µM), without a hit: at the top dose activity change, negative = inhibition, actives largely listed as inhibitors | 320,000 tested, 6.9% active | AID 504834, 2011; further: on the % scale 0 is the no-effect control and ±100 the full control effect
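P. falciparum expressing integrated firefly luciferase, in erythrocytes at 2% hematocrit, 0.05% parasitemia, incubated with compounds 96 h at 37 C, 5% CO2. Growth inhibition read as loss of luminescence; two-generation exposure targets delayed-death apicoplast inhibitors.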
Pf growth 48h = Primary qHTS for delayed death inhibitors of the malarial parasite plastid, 48 hour incubation; P. falciparum luciferase growth in erythrocytes, 48 h; Potency, µM (series often up to 28.7 µM), for the others: at the highest dose activity change, negative = inhibition, usual class: inhibitors; 310,000 tested, 5.9% active; AID 504832, 2011; further: on the % scale 0 is the no-effect control and ±100 the full control effect
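Parasite viability was followed by luminescence of a genomically integrated firefly luciferase. Cultures held 0.1% parasitemia at 2% hematocrit (final), incubated under 5% CO2 at 37 C.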
SARS PLP yeast = qHTS of Yeast-based Assay for SARS-CoV PLP | S. cerevisiae expressing SARS-CoV PLpro, growth rescue | Potency, µM (top dose mostly 32.9 µM), for the others: at the highest dose activity, positive = growth rescue, most hits filed as activators | 330,000 tested, 0.19% active | AID 485353, 2010; calls by dose curve; further: 0% is about no effect; nearly all actives have a fitted effect of over 55% in size
Starred values were filed as active, the others as inactive; ? = inconclusive; . = no result given; [ ] = dose if it differs, or a comment. Sampled rows, rich in hits. Any-hit rate of the full collection: about 9.4%. Unless noted, the call rests on the fitted dose curve; in most records, active means well fitted curve in the direction sought with a large enough effect; inconclusive means small, poorly fitted or top-dose-only effect, or another doubt; inactive means no such curve, though single readings can be large; an effect the other way counts as inactive or inconclusive. Potency means the concentration at half of the fitted maximal effect.

SMILES	AMA1 RON2 block	Pf growth 96h	Pf growth 48h	SARS PLP yeast
Cc1ccc(C)c(C(=O)COC(=O)c2cc([N+](=O)[O-])ccc2N2CCOCC2)c1	-18.4%	14.7µM*	?	2.1%
Cc1cccc(C)c1NC(=S)N/N=C1\CC2CC=CC12 (stereo not drawn)	76.1%	9.28µM*	?	-4.2%
Fc1ccc(/C=N/NC(=S)Nc2cccnc2)cc1	73.0%	-26.3%	-10.3%	-7.5%
COc1cccc(CNC(=O)C2CCN(S(=O)(=O)N3CCC(C)CC3)CC2)c1	-12.9%	13.1µM*	22.0%	.
O=C1C(=O)N(CCS(=O)(=O)c2ccccc2)c2ccc(Cl)cc21	6.1%	?	?	-6.4%
Cc1ccc(Cl)cc1N1CCN(Cc2cc3c(cc2O)CCC3)CC1	-4.8%	0.147µM*	.	-1.9%
C=CC(=O)NC(NC(=O)C=C)c1ccc(Br)cc1	-5.1%	?	?	3.4%
COc1ccc(S(=O)(=O)Nc2ccccc2C(=O)Nc2nc(-c3ccc(F)cc3)cs2)cc1OC	-0.8%	?	3.29µM*	-8.6%
O=[N+]([O-])c1ccc(O)c(/C=N/n2c(CO)nc3ccccc32)c1	8.9%	13.1µM*	?	-4.9%
C/C(=N\NC(=O)c1cc(C)nc2ccccc12)c1ccccn1	-82.6%	3.29µM*	3.7µM*	-2.0%
Cc1cc(O)ccc1NC(=S)NC(=O)c1cncc(Br)c1	165.3%	-5.3%	?	0.9%
NC(N)=N/N=C/c1ccc(OCc2ccccc2)cc1	3.7%	1.47µM*	1.47µM*	-2.3%
Cc1ccccc1NC(=O)CN1CCC(NC(=O)Nc2ccccc2)CC1	0.9%	13.6%	?	14.6%
Cc1cc(NS(=O)(=O)c2ccc(Cl)cc2)nn1CC(=O)NCc1ccco1	1.8%	?	11.2%	1.2%
COc1ccc([N+](=O)[O-])cc1CSc1ccccn1	8.8%	-78.5%[1.15 µM]	7.6%	1.0%
COc1ccc(C(=O)Nc2ccc(-c3cn4ccsc4n3)cc2)cc1S(=O)(=O)N1CCOCC1	-4.1%	0.329µM*	?	-5.8%
CCOCCOC(=O)c1cccc2c1-c1ccccc1C2=O	11.4%	-8.4%	-3.9%	-2.5%
CCc1ccc(C(=O)NC(=S)Nc2ccc3c(c2)OCCO3)cc1	8.7%[11.6 µM]	8.28µM*	182.5%	-9.4%
COc1ccc(C2c3[nH]c4ccccc4c3C[C@H]3C(=O)N(CCCO)CC(=O)N23)c(OC)c1 (stereo partly drawn)	-0.4%	-2.2%	-7.9%	-1.4%
CCOC(=O)N1CCN(C(=O)CSc2ccc3nnc(CCNC(=O)c4ccccc4)n3n2)CC1	-4.7%	-4.0%	-0.4%	-8.3%
CC(=O)Nc1ccc(NC(=O)CSc2nc3ccccc3c(=O)n2CCCN2CCOCC2)cc1	-11.1%	.	.	-5.3%
Cc1cc(NC(=O)CCC(=O)N(Cc2ccco2)C(C(=O)NCC2CCCO2)c2ccncc2)no1 (stereo not drawn)	-7.1%	86.3%	?	0.0%
COc1ccc(CCNC(=O)c2cccs2)cc1OC	11.2%	-13.7%	-28.0%[1.15 µM]	12.2%
Cc1nc(SCC(=O)NC(=O)NCCC(C)C)c2c(-c3cccs3)csc2n1	-3.1%	?	11.7µM*	-6.8%
Cc1ccc(CSCC(=O)N2CCN(c3ccccc3)CC2)cc1	-12.9%	4.15µM*	-7.4%	-4.1%
SMILES	AMA1 RON2 block	Pf growth 96h	Pf growth 48h	SARS PLP yeast
Cc1ccc(S(=O)(=O)Cc2ccc(C(=O)N3CCN(c4ccccn4)CC3)o2)cc1	-3.9%	?	.	-0.8%
Clc1ccc(-c2cnnc(-c3ccccn3)n2)cc1	10µM*	.	.	2.0%
CCC(=O)NC(Nc1sc2c(c1C(=O)OC)CCC2)C(Cl)(Cl)Cl (stereo not drawn)	5.4%	?	?	-30.1%
N#Cc1c2c(c(NCc3cccnc3)n3c1nc1ccccc13)CCC2	0.9%	.	2.94µM*	-4.2%
CC(=O)c1c(N2CCN(Cc3ccccc3)CC2)nc(=S)n(Cc2ccccc2)c1C	?	-4.4%	-12.9%	10.1%
CS(=O)(=O)N1CCN(C(=O)COc2ccc3ccccc3c2)CC1	17.6%	16.6%	2.08µM*	0.4%
C=CCN1CC(c2nc3ccccc3n2CCOc2ccccc2)CC1=O (stereo not drawn)	-21.8%	34.9%	11.7µM*	10.5%
